Assay results published in PubChem BioAssay AID2546 (National Center for Advancing Translational Sciences (NCATS), 2010).
The campaign covered roughly 310,000 compounds. About 11,000 (3.5%) were called active. A call without a number means that no potency is given here. Roughly 8% stayed inconclusive and do not appear here. The sample as a whole holds a higher share of actives than the screen did. Values without a mark were called inactive. Calls come from the whole dose curve; as a rule, active = well fitted inhibition curve with a large enough effect; inconclusive = small, poorly fitted or top-dose-only effect, or effect the other way; inactive = flat fitted curve, though single readings scatter.
Potency is the fitted concentration of half-maximal effect.

Experiment: VP16 counterscreen qHTS for inhibitors of ROR gamma transcriptional activity;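 note: Gal4-VP16 expression switched on by copper sulfate through the metallothionein promoter; nearly all actives have a fitted effect of over 50% in size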
Details: Drosophila S2 Gal4-VP16 UAS-luciferase, luminescence, 20 h; series mostly up to 53.6 µM
For `CCOC(=O)c1ccccc1NS(=O)(=O)c1c(C)nc2sccn2c1=O`, the Potency was “inactive”. For `NC(=O)CC(NC(=O)Cc1ccc(Br)cc1)c1ccc(NC2CC3CCC2C3)c([N+](=O)[O-])c1` (centres undefined), the Potency was “inactive”. For `CN(NS(=O)(=O)c1cccs1)c1ncc(C(F)(F)F)cc1Cl`, the Potency was 5.01 µM (active). For `CCn1c(C)c(C)c2cc(C(=O)N3CCN(c4cccc(C)c4C)CC3)ccc21`, the Potency was “inactive”. With `O=C(Nc1ccc(C(=O)O)cc1)/C(=C/c1ccc([N+](=O)[O-])cc1)NC(=O)c1ccccc1` the Potency was “inactive”. For `O=C(Nc1cccnc1)c1cccc(S(=O)(=O)N2CCCC2)c1`, the Potency was “inactive”. In the case of `CN1CCN(C(=O)C(=O)c2cn(CC(=O)N3CCCC3)c3ccccc23)CC1`, the Potency is reported as “inactive”. With `COc1cc(/C=N/NC(=O)Cc2ccccc2)cc(OC)c1OC` the Potency was “inactive”. For `O=C(N/N=C\C1CC=CCC1)c1ccc(Br)o1` (centres undefined), the Potency was “inactive”. In the case of `COc1ccc(CNC(=O)C(=O)NCC2OCCN2C(=O)c2ccc(OC)cc2)cc1` (centres undefined), the Potency is reported as “inactive”. With `O=S(=O)(NC1CCCCC1N1CCCCC1)c1ccc(Cl)cc1` (centres undefined) the Potency was “inactive”. In the case of `CCOC(=O)c1cnc(-c2ccccc2)nc1Oc1ccc(C)cc1`, the Potency is reported as “inactive”. With `CCCc1ccc(OCCNC(=O)c2ccco2)cc1` the Potency was “inactive”. With `Cc1ccc(-n2c(-c3ccc(Cl)cc3)n[nH]c2=S)cc1` the Potency was 2.51 µM (active). With `Cn1c(CNC(=O)c2ccccc2F)nnc1SCc1ccc(F)cc1` the Potency was “inactive”. In the case of `COCCN(C(=O)CCC(=O)Nc1ccccn1)C(C(=O)NCCC(C)C)c1ccc(OC)cc1` (centres undefined), the Potency is reported as “inactive”. For `O=C(Cc1c[nH]c2ccccc12)N/N=C/c1cccc(F)c1`, the Potency was “inactive”. For `COc1ccccc1NC(=S)N1CCN(c2ccc(F)cc2)CC1`, the Potency was “inactive”. In the case of `CCOC(=O)c1cc2c(nc1NC(=S)Nc1ccccc1)CC(C)(CC)OC2` (centres undefined), the Potency is reported as 7.94 µM (active). In the case of `C/C(=N\NC(=O)c1nc(C)cc(C)n1)c1ccccc1`, the Potency is reported as “inactive”. For `CC(=O)Oc1c2c(c3c(c1CC=C(C)C)O[C@@]14C(=CC5CC1C(C)(C)OC4(C/C=C(\C)C(=O)O)C5=O)C3=O)OC(C)(CCC=C(C)C)C=C2` (some centres undefined), the Potency was 5.62 µM (active). For `Nc1nonc1-n1nnc(C(=O)N/N=C/C2CCCCC2)c1-c1ccccc1`, the Potency was “inactive”. In the case of `O=C(O)CCC(=O)NCc1ccc2[nH]c3c(c2c1)CCCC3`, the Potency is reported as “inactive”. With `CCN(C(=O)COc1ccc(C(=O)c2ccccc2)cc1)c1ccccc1` the Potency was “inactive”. With `Cc1cc(NC(=O)CCC(=O)N(Cc2ccccc2)C(C(=O)NC2CCCC2)c2ccc(C)o2)no1` (centres undefined) the Potency was “inactive”. In the case of `CCc1c(C)c2ccc(OC3CCCCC3=O)cc2oc1=O` (centres undefined), the Potency is reported as “inactive”. In the case of `COc1ccc(C=C(C#N)C#N)c(CSc2ccccn2)c1`, the Potency is reported as 15.8 µM (active). With `CC(=O)Nc1ccc(S(=O)(=O)N(C)CC(=O)NCCC2=CCCCC2)cc1` the Potency was “inactive”. In the case of `CC(=O)NCC(=O)N1CCCC(C(=O)c2ccc3c4c(cccc24)CC3)C1` (centres undefined), the Potency is reported as “inactive”. For `COC(=O)c1cccnc1NC(=S)NC(C)C`, the Potency was 4.47 µM (active). With `CC(=O)Nc1cccc(OCC(=O)/C=C2\N(C)c3ccccc3C2(C)C)c1` the Potency was 3.16 µM (active). With `CCN(CC(=O)NC(=O)NCc1ccccc1)Cc1nc2ccccc2c(=O)[nH]1` the Potency was 2.24 µM (active). For `COc1ccc(CSc2nnnn2-c2ccc(C(=O)O)cc2)cc1`, the Potency was “inactive”. For `COc1cccc(-n2cc(C(=O)O)c3ccccc3c2=O)c1`, the Potency was “inactive”. With `Fc1ccc(Br)cc1/C=N/n1cnnc1` the Potency was “inactive”. For `C/C(=N\NC(=O)c1ccc2ccccc2c1)c1cccnc1`, the Potency was “inactive”. With `O=C(CC(=O)N/N=C\c1ccc(F)cc1)NCCc1ccccc1` the Potency was “inactive”. With `CC(=O)Nc1ccc(S(=O)(=O)NNC(=O)CCc2ccccc2)cc1` the Potency was “inactive”. In the case of `CNC(=O)C1CCN(S(=O)(=O)c2c(C)noc2/C=C/c2cccc(C)c2)CC1`, the Potency is reported as “inactive”. For `Cc1c(CN2CC[C@@H](N3CCN(c4ccccn4)CC3)[C@H](O)C2)[nH]c2ccc(F)cc12`, the Potency was “inactive”. With `O=C(Cc1cccs1)N/N=C/c1ccc(OCc2ccccc2)cc1` the Potency was “inactive”. In the case of `COc1ccc2c(CC(=O)N3CCc4cc(OC)c(OC)cc4C3)coc2c1`, the Potency is reported as “inactive”. In the case of `NC(=O)N1CCc2ccccc21`, the Potency is reported as “inactive”. With `CCCN1CCn2c3c(c4cc(Br)ccc42)CCCC31` (centres undefined) the Potency was “inactive”. In the case of `C=CCNC(=S)NNC(=O)c1cc(Cl)ccc1OC`, the Potency is reported as “inactive”. With `O=C(NCCc1ccc(Cl)cc1Cl)c1cc([N+](=O)[O-])c[nH]c1=O` the Potency was “inactive”. For `CCOc1ccc(CCNC(=O)Nc2ccccc2)cc1OCC`, the Potency was “inactive”. For `Cc1ccccc1OC/C(O)=C(\C#N)c1nc2ccccc2[nH]1`, the Potency was “inactive”. With `O=C1CCC(C(=O)N2CCCCO2)CN1Cc1cccc(C(F)(F)F)c1` (centres undefined) the Potency was “inactive”. For `Oc1ccc(-n2nnnc2SCc2c(F)cccc2Cl)cc1`, the Potency was “inactive”. With `C/C(=N\Nc1nncc2ccccc12)c1ccc(Cl)c([N+](=O)[O-])c1` the Potency was “inactive”. For `CSCCC(NS(=O)(=O)c1ccccc1F)C(=O)N1CC=C(c2ccccc2)CC1` (centres undefined), the Potency was “inactive”. For `Cc1cccc(NS(=O)(=O)c2ccc(C(=O)NCC(C)(C)N3CCOCC3)cc2)c1C`, the Potency was “inactive”. For `COc1ccc(N2CCN(C(=O)[C@@H](NC(=O)c3cc(OC)cc(OC)c3)C(C)C)CC2)cc1`, the Potency was “inactive”. In the case of `O=c1c(-c2cccc(Cl)c2)c[nH]n1-c1ccccc1`, the Potency is reported as “inactive”. In the case of `O=C(Nc1nnc(C2COc3ccccc3O2)o1)c1ccc(F)cc1` (centres undefined), the Potency is reported as 0.562 µM (active). `COc1ccc(-c2csc(Nc3ccccn3)n2)cc1` gave an activity, negative = inhibition of -8.73% [at 10 µM]. With `COc1ccc(NC(=O)CN(C)C(=O)CNC(=O)C2CCCCC2)cc1` the Potency was “inactive”. For `CCn1cc(S(=O)(=O)c2cccc(C)c2)c(=O)c2cc(F)c(N3CCN(C)CC3)cc21`, the Potency was “inactive”. With `Cc1cc(Oc2ccc(Cl)cc2)nc(SCC(=O)c2ccccc2)n1` the Potency was “inactive”. In the case of `Cn1c(SCC(=O)N2CCCC2)nnc1-c1ccc2c(c1)OCO2`, the Potency is reported as “inactive”. With `CCc1ccc2c(c1)C1(NN=C(c3ccccc3)S1)C(=O)N2` (centres undefined) the Potency was 6.31 µM (active). For `COc1ccc(/C=N/OCc2ccccc2C#N)c(OC)c1`, the Potency was “inactive”. In the case of `Cc1c(C(=O)NC2CCCCC2)oc2ccccc12`, the Potency is reported as “inactive”. In the case of `COc1ccc(OC)c(NC(=O)c2ccc3c(c2)CCN3S(C)(=O)=O)c1`, the Potency is reported as “inactive”. In the case of `CCC(=O)Nc1ccc2nc(C)n(Cc3ccccc3Cl)c(=O)c2c1`, the Potency is reported as “inactive”. For `COc1ccc(CCC(C)N2CCc3ccccc3C2)cc1` (centres undefined), the Potency was “inactive”. In the case of `OCCNc1nc2ccccc2n1-c1ncnc2sc3c(c12)CCC3`, the Potency is reported as 10 µM (active). For `Cc1c(NC(=O)/C=C/C(=O)O)cccc1[N+](=O)[O-]`, the Potency was “inactive”. In the case of `COc1cc(/C=N\NC(=O)C2C(=O)NCC2c2ccccc2)cc(OC)c1O` (centres undefined), the Potency is reported as “inactive”. With `Cc1cc(CN(C)C(=O)c2cc(COc3ccc(C)c(C)c3)on2)n[nH]1` the Potency was “inactive”. With `Cc1n[nH]c(=O)n1-c1ccc(Oc2ccccc2)cc1` the Potency was 0.891 µM (active). In the case of `C=CCNC(=S)NNC(=O)COc1c(Cl)cc(Cl)cc1Cl`, the Potency is reported as 1.58 µM (active). In the case of `NS(=O)(=O)c1cccc(NC(=O)CSc2nc3ccccc3n2-c2ccccc2)c1`, the Potency is reported as “inactive”. For `O=C(NNc1cc(Cl)ccc1Cl)c1cccnc1Cl`, the Potency was “inactive”. In the case of `S=c1[nH]nc(-c2cc(-c3ccsc3)n[nH]2)n1-c1ccccc1`, the Potency is reported as “inactive”. With `Cc1ccnc(N2C(=O)c3ccccc3C2Nc2ccc3c(c2)OCCO3)c1` (centres undefined) the Potency was “inactive”. For `CC(C)(C)NC(=O)NC(=O)COC(=O)C1c2ccccc2Oc2ccccc21`, the Potency was “inactive”. For `CCOC(=O)c1cc(C(=O)Nc2ccc(S(=O)(=O)Nc3ccc(OC)cc3)cc2)nn1C`, the Potency was “inactive”. With `C=C(C)COc1ccc(-c2nc(N)ncc2-c2ccccc2OC)c(O)c1` the Potency was “inactive”. In the case of `O=c1c2ccccc2nc2n1C(CSCc1cccc(C(F)(F)F)c1)CS2` (centres undefined), the Potency is reported as 7.94 µM (active). With `CCN1CCN(C(=O)C2CCN(S(=O)(=O)c3cc(Cl)ccc3Cl)CC2)CC1` the Potency was “inactive”. In the case of `O=C(CSCC(=O)Nc1cccc([N+](=O)[O-])c1)Nc1ccccc1`, the Potency is reported as “inactive”. For `Cc1nnc(NC(=O)C(c2ccccc2)c2ccccc2)s1`, the Potency was “inactive”. With `Cn1c(SCC(=O)N2CCCC2)nnc1-c1cccs1` the Potency was “inactive”. With `COC(=O)c1cccc(N(C(=O)CNC(=O)c2cccs2)C(C(=O)NCC2CCCO2)c2ccc(OC)c(OC)c2)c1` (centres undefined) the Potency was “inactive”. In the case of `COc1c(O)cc2oc(-c3ccc(O)c(O)c3)cc(=O)c2c1O`, the Potency is reported as “inactive”. For `O=C(Nc1ccc(N2CCN(C(=O)c3ccccc3)CC2)c(Cl)c1)c1cccnc1`, the Potency was 17.8 µM (active). For `CCCC(=O)Nc1cccc(NC(=S)NC(=O)C(C)Oc2ccc(Cl)cc2Cl)c1` (centres undefined), the Potency was 2.82 µM (active). For `FC(F)(F)c1nnc2c3ccccc3c(Cl)nn12`, the Potency was “inactive”. With `CC(=O)NCC(=O)N1CCC(n2nccc2NC(=O)CCCc2ccccc2)CC1` the Potency was “inactive”. With `CC(=O)Nc1cccc(/C(C)=N/NC(=O)c2ccccc2Cl)c1` the Potency was “inactive”. For `O=C(COC(=O)c1ccc(Oc2ccccc2)cc1)Nc1nnc(-c2ccccc2)o1`, the Potency was 5.62 µM (active). With `COc1ccccc1C(=O)N(C1=NC(C)CS1)c1ccc(Cl)cc1` (centres undefined) the Potency was “inactive”. In the case of `O=C(NNC1=NCCC1)c1cccc(S(=O)(=O)N2CCCCC2)c1`, the Potency is reported as 10 µM (active). For `CCCCCCC(=O)N(O)C1CC(=O)N(c2ccccc2)C1=O` (centres undefined), the Potency was 5.01 µM (active). With `COc1cc2c(cc1OC)CN(CC(=O)Nc1ccc(F)cc1)CC2` the Potency was “inactive”. For `COCCN1C(=O)C(=O)/C(=C(/O)c2ccc(S(=O)(=O)N3CCOCC3)cc2)C1c1ccc(OC)c(OC)c1` (centres undefined), the Potency was “inactive”. For `Cc1cc(NC(=O)COc2ccc(Cl)cc2Cl)n(CCC#N)n1`, the Potency was “inactive”. For `O=C(COc1ncnc2ccccc12)NC(=O)NCc1ccccc1`, the Potency was “inactive”. With `COc1ccccc1CN1CC(C(=O)NCCc2cn[nH]c2)CCC1=O` (centres undefined) the Potency was “inactive”. With `O=C(Nc1ccccc1)c1ccco1` the Potency was “inactive”. With `CCOC(=O)c1ccc(NC(=O)Cn2nnc(-c3ccc(C)cc3)n2)cc1` the Potency was “inactive”. With `Cc1cc(=O)[nH]c(SCc2cccc(F)c2)n1` the Potency was “inactive”.
